# PI5P4Ka inh – PI5P4K alpha (human) kinase inhibition; P48426; PI5P4Kalpha enzyme, ADP-Glo luminescence, 60 min; active compounds read low; max response, %; hit rate 1.2% among 330,000; active = max response of -50% or lower; inconclusive = between -30% and -50%; inactive = -30% or higher; note: value at the top dose of about 77 µM
# Target sequence (P48426 whole entry, looked up): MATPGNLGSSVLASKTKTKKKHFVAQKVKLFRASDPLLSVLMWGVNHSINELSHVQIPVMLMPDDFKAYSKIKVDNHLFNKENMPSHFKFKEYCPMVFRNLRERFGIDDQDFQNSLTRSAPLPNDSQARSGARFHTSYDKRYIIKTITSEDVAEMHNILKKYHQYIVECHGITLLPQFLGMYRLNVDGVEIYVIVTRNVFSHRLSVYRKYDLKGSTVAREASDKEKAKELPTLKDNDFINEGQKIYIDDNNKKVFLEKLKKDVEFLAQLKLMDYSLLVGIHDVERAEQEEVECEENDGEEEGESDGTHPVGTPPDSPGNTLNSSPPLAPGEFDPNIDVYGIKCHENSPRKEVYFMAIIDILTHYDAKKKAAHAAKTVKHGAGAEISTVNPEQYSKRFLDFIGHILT
#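 Quantitative HTS of the MLSMR library against PI5P4Kalpha with substrate. ATP added last at 5 microM final; room temperature, 60 minutes. Remaining ATP depleted, ADP converted and read as luminescence.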
# BAZ2B inh – blocks human BAZ2B; Q9UIF8; AlphaScreen BAZ2B-H3K14Ac peptide displacement; Potency, µM (top dose mostly 114 µM), actives largely listed as inhibitors; hit rate 4.4% among 360,000; AID 504333; note: nearly all actives have a fitted effect of over 60% in size
#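 Protein-peptide AlphaScreen: BAZ2B 50 nM, b-H3K14Ac 50 nM, 1x PBS pH 7.4 + 0.01% Tween-20. Preincubation 30 min RT; cpd 30 min RT (top 110 uM); beads 20 min RT, light-protected.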
# L3MBTL1 inh-1 – L3MBTL1 (human) inhibition; Q9Y468; AlphaScreen L3MBTL1–H3K9me1 peptide binding; Potency, µM (doses to about 57.1 µM), most hits filed as inhibitors; hit rate 0.66% among 230,000; AID 485360; note: nearly all actives have a fitted effect of over 60% in size
#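 L3MBTL1 (50 nM) pre-complexed 30 min with biotinylated H3(1-15)K9me1 peptide (75 nM), then compounds added for 30 min at room temperature; AlphaScreen streptavidin donor/nickel chelate acceptor beads (10 ug/mL final) read after 30 min dark incubation.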
# JMJD2A Tudor inh – blocks the human JMJD2A Tudor domain; O75164; AlphaScreen JMJD2A-Tudor / H3K4me3 peptide binding; Potency, µM (titrated, usually from 114 µM), usual class: inhibitors; hit rate 4.4% among 390,000; AID 504339; note: nearly all actives have a fitted effect of over 50% in size
# HP1b binding inh – inhibitors of HP1-beta chromodomain binding to methylated histone tails; Potency, µM (series often up to 114 µM), most hits filed as inhibitors; P83916; hit rate 0.56% among 390,000; AlphaScreen HP1-beta / biotin-H3K9me3 peptide binding; note: nearly all actives have a fitted effect of over 70% in size
#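 HP1-beta protein (50 nM final) preincubated 30 min at room temperature with biotinylated H3(1-18)K9me3 peptide (50 nM) in PBS pH 7.4, 0.01% Tween-20, then compound added for 30 min. AlphaScreen streptavidin donor/nickel chelate acceptor beads (10 ug/mL final), 30 min dark, luminescence read.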
# G9a block – blocks human histone lysine methyltransferase G9a; G9a H3K9 monomethylation, AlphaScreen, 2 h; Potency, µM (titrated, usually from 102 µM), most hits filed as inhibitors; hit rate 8.8% among 350,000; note: nearly all actives have a fitted effect of over 75% in size
# Target sequence (Q96KQ7 913-1193 limits assumed): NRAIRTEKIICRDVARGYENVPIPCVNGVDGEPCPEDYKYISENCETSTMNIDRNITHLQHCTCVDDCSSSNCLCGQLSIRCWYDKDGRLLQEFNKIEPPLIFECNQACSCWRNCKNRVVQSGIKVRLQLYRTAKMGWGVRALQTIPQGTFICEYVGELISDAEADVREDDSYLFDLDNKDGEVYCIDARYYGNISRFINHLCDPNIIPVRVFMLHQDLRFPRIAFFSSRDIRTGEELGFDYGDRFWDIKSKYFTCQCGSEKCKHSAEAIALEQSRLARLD
#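 Chemiluminescent proximity detection of H3K9 monomethylation, read after 10 min bead incubation in the dark. Reaction: 20 nM G9a, 500 nM biotin-H3K9 peptide, 20 uM SAM cofactor, 2 h, room temperature, following 15 min enzyme-compound preincubation.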
# L3MBTL1 inh-2 – blocks human L3MBTL1 methyl-lysine binding; shares compounds with L3MBTL1 inh-1; L3MBTL1 methyl-lysine binding inhibition, biochemical qHTS; Potency, µM, usual class: inhibitors; hit rate 91% among 500; note: nearly all actives have a fitted effect of over 70% in size
# AlphaScreen ctr2 – interferes with AlphaScreen signal in L3MBTL1 counterscreen; shares compounds with L3MBTL1 inh-1; 500 tested, under 10 active; Potency, µM (highest dose often 57.1 µM), most hits filed as inhibitors; AlphaScreen counterscreen, signal inhibition
# Numbers stand for hits; 0 = inactive; ? = inconclusive; - = not tested or not shown; [ ] = remark or other dose. A selection: hits, their analogues and other compounds. The true share with any hit is near 11%. Unless noted, calls come from the whole dose curve; as a rule, active = well fitted curve in the direction sought with a large enough effect; inconclusive = small, poorly fitted or top-dose-only effect, or another doubt; inactive = no such curve, though single readings can be large; an effect the other way counts as inactive or inconclusive.
SMILES,PI5P4Ka inh,BAZ2B inh,L3MBTL1 inh-1,JMJD2A Tudor inh,HP1b binding inh,G9a block,L3MBTL1 inh-2,AlphaScreen ctr2
Cc1ccc(NC(=O)CN2C(=O)N/C(=C\c3cccn3-c3cccc(C(=O)O)c3)C2=O)cc1,-76,10µM,10µM,22µM,71µM,8.9µM,2.1,0
COC(=O)c1sc(N2C(=O)c3oc4ccccc4c(=O)c3C2c2ccc(O)cc2)nc1C (centres undefined),-,0,-,0,0,0,-,-
COc1cc(OC)c(OC)cc1CN1CCN(Cc2ccco2)CC1,0,79µM,0,22µM,0,35µM,-,-
O=C(CCCN1C(=O)/C(=C/c2ccco2)SC1=S)Nc1ccccc1C(=O)O,-82,40µM,7.1µM,89µM,0,-,3.4,0
CC1CCN(CCCNC(=O)c2cn(C)c3ccc(S(=O)(=O)N(C)C4CCCCC4)cc3c2=O)CC1,-,-,-,?,0,0,-,-
CCOC(=O)Cn1nc(-c2ccccc2)c2cnc3ccc(OCC)cc3c21,-,-,-,0,0,0,-,-
CCC(CC)C(=O)Nc1ccc2nc(SCC(=O)N3CCCC3)sc2c1,-,0,-,0,0,0,-,-
Cc1ccc(-n2nc(C)c3nc(CCC(=O)Nc4cccc(F)c4)c(=O)n(C)c32)cc1,-,0,-,0,0,0[12.7 µM],-,-
CC(C)c1nnc(NC(=O)c2nc(S(=O)(=O)Cc3ccc(F)cc3)ncc2Cl)s1,0,0,-,?,0,8.9µM,-,-
CC1CN(CC(O)COC(c2ccccc2)c2ccccc2)CC(C)O1 (centres undefined),0,56.2µM,0,0.891µM,?,35.5µM,-,-
c1coc(-c2nc3nc4ccccc4nc3n2CC2CCCO2)c1 (centres undefined),-,0,-,0,0,50µM,-,-
O=C(CSc1cccc2cccnc12)Nc1cccc(S(=O)(=O)N2CCOCC2)c1,0,0,0,0,0,?,-,-
Cc1ccc(C(C)C)cc1OCCCCN1CCCC1,0,50µM,28µM,18µM,?,10µM,19,0
Cc1ccc(C)c(NS(=O)(=O)c2ccc3[nH]c(=O)oc3c2)c1,?,79µM,32µM,0,0,45µM,27,0
O=S(=O)(c1cccnc1)N1CCN(c2nc(-c3cccs3)nc3ccccc23)CC1,-,-,-,0,0,-,-,-
Oc1[nH]c2ccccc2c1N=NC(=S)N1CCOCC1,0,22µM,28µM,7.1µM,0,32µM,21,?
O=C(NCc1ccccn1)c1ccc(=O)oc1,0,6.3µM,16µM,8.9µM,0,3.2µM,21,0
CC1(C)CC(=O)C(C(c2ccncc2)C2C(=O)CC(C)(C)CC2=O)C(=O)C1,0,0,0,0,0,50µM,-,-
O=C(N/N=C/c1cccc([N+](=O)[O-])c1)C1COc2ccccc2O1 (centres undefined),0,0,-,0[11.4 µM],0,0,-,-
Cc1ccc(NC(=O)CN2C(=O)N/C(=C/c3cc(C)n(-c4cccc(C(=O)O)c4)c3C)C2=O)cc1,?,22µM,25µM,?,?,13µM,17,0
Cc1c(NC(=O)CC(=O)Nc2c(C)n(C)n(-c3ccccc3)c2=O)c(=O)n(-c2ccccc2)n1C,-,0,0,0,0,0,-,-
COc1ccc2c(c1)c(C)cc[n+]2Cc1ccccc1,0,0,0,0,0,0,-,-
O=C(COc1ccccc1)Nc1ccc(OCc2cc(=O)n3ccsc3n2)cc1,-,0,-,0,0,0,-,-
COc1ccccc1Sc1nc(-c2ccccn2)ncc1OC,0,22µM,4µM,89µM,0,?,19,0
Cc1ccc(-n2ncc(C(=O)NCc3ccco3)c2C2CCN(C(=O)OC(C)(C)C)CC2)cc1,-,0,-,0,0,?,-,-
SMILES,PI5P4Ka inh,BAZ2B inh,L3MBTL1 inh-1,JMJD2A Tudor inh,HP1b binding inh,G9a block,L3MBTL1 inh-2,AlphaScreen ctr2
O=C(CSc1nc2ccccc2n1S(=O)(=O)c1ccccc1)N1CCCCC1,0,0,0,0,0,70.8µM,-,-
Cc1ccc(/C=C/C(=O)N2CCc3ccccc32)o1,-75,45µM,32µM,40µM,45µM,22µM,6,0
O=C(O)c1cc(-c2ccco2)nc2cc3ccccc3cc12,?,56µM,10µM,?,0,11µM,0.84,0
COc1ccccc1CNC(=O)C1COc2ccccc2O1 (centres undefined),-,0,0,0,0,0,-,-
O=C(CSc1cccc2cccnc12)Nc1ccc(S(=O)(=O)N2CCOCC2)cc1,0,0,22µM,0,0,0,?,?
O=C(CSc1nc(=O)n2cc(Cl)ccc2n1)Nc1cccc2ccccc12,?,?,25µM,0,0,0[12.7 µM],?,0
CCN(CC)C(=O)c1c(-c2ccccc2)c(-c2ccccc2)nn(CC)c1=O,-,0,-,0,0,0,-,-
CCOc1ccc(CNC(=O)C2CCN(C(=O)N3CC(CC)Oc4ccc(C)cc43)CC2)cc1OC (centres undefined),-,0,-,0,0,0,-,-
CCC(OC(=O)c1cccs1)C(=O)NCc1ccc(C)cc1 (centres undefined),0,0,0,0,0,0,-,-
O=c1cc(C(F)(F)F)nc(-n2[nH]c3c(c2=O)CCCC3)[nH]1,0,2.5µM,8.9µM,0,0,?,?,0
Cc1ccc(C(=O)NCC(=O)Nc2ccc3c(c2)CCC3)cc1C,0,0,0,0,0,0,-,-
Cc1noc(C)c1C(=O)N1CCC[C@@]2(CCN(C(=O)Nc3ccccc3)C2)C1,-,-,-,-,-,0[12.7 µM],-,-
O=C(Nc1cc(-c2nc3cc(Cl)ccc3o2)ccc1Cl)c1cccc2ccccc12,-,0,-,0,0,0,-,-
COc1cccc(CNC(=O)CN2C(=O)CSc3c2c(C)nn3-c2ccccc2)c1,-,0,-,0,0,0,-,-
O=C(NCCN1CCCCC1)c1ccc(Cn2c(SCc3ccc(F)cc3)nc3cccnc32)cc1,-,0,-,0,0,0,-,-
O=C(Nc1ccc(F)cc1)c1ccc2nc[nH]c2c1,0,0,0,0,0,0,-,-
COc1ccc(CNC(=O)CCc2c(C)nc3nc(CNC(=O)OC(C)(C)C)nn3c2C)cc1,-,0,-,0,0,0,-,-
CCCOc1ccc(C(=O)N(Cc2cccs2)c2ccc(C)cc2)cc1,-,0,-,0,0,0,-,-
CN1/C(=C\C(=O)Nc2ccc(Br)cc2)C(C)(C)c2ccccc21,0,?,0,0,0,0,-,-
COc1cc(/C=C2\CCc3c2nc2ccccc2c3C(=O)O)cc(OC)c1OC,-62,45µM,4µM,89µM,0,14µM,1.5,0

# Compound activity from PubChem BioAssay.
